Among all 69,000 compounds or so, about 8,600 (12%) showed an effect of 50% or more. Shown is part of a subset that was picked to be rich in strong results.

Here are results for 51 compounds from ChEMBL document CHEMBL4513216, “Probing the Open Global Health Chemical Diversity Library for Multistage-Active Starting Points for Next-Generation Antimalarials” (ACS Infect Dis, 2020).

In this assay the test system is Plasmodium berghei. Description: Screen against P. berghei liver stage (PbLuc), transformed with Luciferase, at 10uM. Format: functional, HepG2. Conditions: tested at 10 uM.
Regarding `CN(Cc1cccnc1)CC1CC12CCN(Cc1nccs1)CC2` (stereo unspecified), the INHIBITION was determined as 45.8%.
To `CCc1nc(CN(C)C2CCN(CCOc3ccccc3)C2)no1` (stereo unspecified) belongs -0.219%; to `COCC1CN(S(=O)(=O)N(C)C)Cc2cnn(CC3CCCC3)c21` (stereo unspecified), -17.1%.
On to `c1cnc(N2CCC3(CCN(CC4CCCC4)CC3)C2)nc1`, for which the INHIBITION is 28.4%.
With `CC(=O)N1CC[C@@H]2CN(Cc3ccncc3)S(=O)(=O)[C@@H]2CC1`, the INHIBITION is listed as -10.5%.
For `CC1CNC(=O)CCN1Cc1cc(O)c2cccc(F)c2n1` (stereo unspecified), the INHIBITION stood at 51.2%.
Then `O=C(CCn1ncc2c(Cl)cccc21)NCCCn1cccn1`, with -2.28%; and `O=C(c1ccncc1)N1CCC(c2nc(O)cc(-c3cccnc3)n2)C1` (stereo unspecified), with 48.9%.
On to `CC(=O)Nc1ncc(S(=O)(=O)Nc2ccccc2)s1`, for which the INHIBITION is 40.8%.
To `COc1ccccc1OCCCN1C(=O)CCNC1=O` belongs -88.2%.
On to `COC(=O)N1CCC2(CC1)CC(c1ccccc1)CN(C)C2` (stereo unspecified), for which the INHIBITION is 39.4%.
For `CCc1nc(CN2CC(C(=O)OC)O[C@H](C)C2)cs1` (stereo partly specified), the INHIBITION is 30.3%.
To `O[C@H]1CN(Cc2ccc3c(c2)OCCO3)CC[C@@]12CCCO2` belongs 19.6%; to `Cn1cc(N2C[C@@H]3CN(S(=O)(=O)C4CC4)C[C@@H]3C2=O)cn1`, 9.79%; to `CCc1cc(C(F)(F)F)c2c(C3CCCN(C(=O)COC)C3)noc2n1` (stereo unspecified), -8.12%.
Regarding `CCN(CC)C(=O)CCn1ncc2c(Cl)cccc21`, the INHIBITION is listed as -4.74%.
For `CNC(=O)c1nc(CC(=O)Nc2cccc(C(F)(F)F)c2)no1`, the INHIBITION is -2.61%.
As for `Cc1cc(NCCC(=O)NC2CCS(=O)(=O)C2)nc(-c2ccncc2)n1` (stereo unspecified), the INHIBITION was found to be 15.7%.
In the case of `O=C(NCC(F)F)c1cnc(C2CCCN2)cn1` (stereo unspecified), the INHIBITION was determined as 61.05%.
Consider `COCCN1CCc2cc(C(=O)NC(C)C)c(NCC(C)C)nc2CC1`, for which the INHIBITION worked out at 74.9%.
As to `Cc1sc2ccccc2c1S(=O)(=O)NCCNC(=O)C(C)C`, the INHIBITION came out at -35%.
Consider `NCC1[C@H]2CN(CCc3ccccc3)C[C@@H]12` (stereo partly specified), for which the INHIBITION is 33.2%.
Take `COC(=O)CC1CN(Cc2ccn(-c3ccc(F)cc3)n2)CCO1` (stereo unspecified): the INHIBITION came out at 52.2%.
For the compound `O=C(C1CCN(Cc2nc(-c3ccco3)no2)CC1)N1CCCC1`, the INHIBITION is 25.1%.
In the case of `N#CCCN(CC1CC1)Cn1cc(Cl)cn1`, the INHIBITION came out at 13.3%.
`Cc1nc(-c2ccccc2)cc2nn(CC(N)=O)c(=O)n12`: the INHIBITION amounted to 28.6%.
For the compound `NS(=O)(=O)N1CCc2ccc(NC(=O)Cc3ccccc3F)cc21`, the INHIBITION was 54.4%.
Regarding `Cc1cc(N(C)CC2COc3ccccc3O2)nc(C)n1` (stereo unspecified), the INHIBITION is reported as 83.5%.
To `Cc1cc(-n2nnc(C(=O)O)c2-c2ccncc2)ccc1F` belongs 49.9%; to `CC(O)CNCc1ccccc1C(F)(F)F` (stereo unspecified), 37.7%.
Then `CS(=O)(=O)NC[C@@H]1OC[C@H]2CN(C(=O)c3ccccn3)CC[C@H]21`, with -2.17%; and `CCn1cc2c(n1)C(COC)CN(c1ccc(C)nn1)C2` (stereo unspecified), with 36.2%; and `Cc1noc(C)c1CN1CCC2(CC1)C(c1ccccc1)CC(=O)N2C` (stereo unspecified), with 42.1%.
Regarding `CSCC[C@@H]1CN2CCC[C@H]2CN1Cc1coc2ccc(Cl)cc2c1=O`, the INHIBITION is listed as 7.11%.
In the case of `CS(=O)(=O)N[C@@H]1CCN(Cc2cccnc2)[C@H]1Cc1cccnc1`, the INHIBITION was determined as 45.1%.
Regarding `O=C(O)CSc1nccc(-c2ccc3c(c2)OCO3)n1`, the INHIBITION is 8.51%.
For `COC(=O)c1cc(C2CC2)nc2c(C#N)cnn12`, the INHIBITION is recorded as 25.9%.
For `CCc1nc(C(=O)N(C)CC(=O)N(C)C)nn1-c1ccccc1Cl`, the INHIBITION was 27.9%.
Regarding `O=S(=O)(NC[C@H]1OC[C@@H](NCc2cccs2)[C@@H]1O)c1ccccc1`, the INHIBITION was 51%.
As to `CC1=CC(C)(C)N(CN2C(=O)c3ccccc3C2=O)c2ccccc21`, the INHIBITION was 44.6%.
For the compound `C[C@H]1CN(CC2CCOCC2)C[C@@]12CCN(Cc1cccnc1)C2=O`, the INHIBITION is 3.81%.
For the compound `Cc1ncc2c(n1)CCCC2NC(=O)c1ccccc1Cn1cncn1` (stereo unspecified), the INHIBITION came out at 64%.
Take `O=C(NCCn1ccnc1)N1CCCC1c1ccc2c(c1)OCCO2` (stereo unspecified): the INHIBITION amounted to -1.25%.
Take `Cc1nn(C)c(C)c1C1COCCN1C(=O)CCc1ccccc1` (stereo unspecified): the INHIBITION was 5.7%.
On to `COc1cc(N2C[C@H]3CN(CC(=O)N(C)C)C(=O)[C@H]3C2)ncn1`, for which the INHIBITION is listed as 42.3%.
With `CC(=O)N1CCCC(c2ncncc2-c2ccncc2)C1` (stereo unspecified), the INHIBITION was 26.8%.
Then `O=C(C1CCOCC1)N1CCc2ncc(CN3CCOCC3)n2CC1`, with -3.88%.
`NC(=O)NCC1CCCCN1C(=O)c1cccc(Cl)c1` (stereo unspecified): the INHIBITION is listed as -17.4%.
With `COCCO[C@H]1CCN(C(=O)c2ccno2)[C@H]1Cc1ccncc1`, the INHIBITION is listed as 18.3%.
`CS(=O)(=O)N1CC[C@@H]2O[C@@H](COCC(=O)N3CCCC3)CC[C@@H]21`: the INHIBITION is 1.9%.
Regarding `CC(C)CC(=O)N1CCCCC(NC(=O)CCc2cccnc2)C1` (stereo unspecified), the INHIBITION is on record as 34.4%.
